ChEMBL document CHEMBL1857833, “Screening and optimization of specific chemical series against human African Trypanosomiasis (HAT)”
Screen size: about 4,400 compounds; about 390 (8.9%) showed an effect of 50% or more. What follows is part of a selection rich in strong results, with near analogues and random picks from the rest.

Test system: Trypanosoma brucei
Assay: DNDI: Inhibition of Human African Trypanosomiasis, SBRI 427, in vitro at 2 ug.mL-1
Format: functional

Compound	% inhibition
CCOc1ccccc1CN/C(=N\O)c1ccc(C)nc1Oc1ccc(SC)c(C)c1	-24%
O/N=C(\NC1CCCC1)c1ccnc(Oc2ccc(F)c(Cl)c2)c1	96%
O/N=C(\NCc1ccccc1)c1cccnc1Oc1cc(Cl)ccc1Cl	100%
CC1CCCCC1NCc1coc(-c2ccccc2Cl)n1 (stereo not drawn)	-2%
CCN(Cc1coc(-c2ccccc2Cl)n1)c1ccc(C)cc1	-3%
Cc1ccc(/C(=N/O)N2Cc3ccccc3C2)c(Oc2cccc(C(C)C)c2)n1	0%
COC(CN(C)Cc1coc(-c2ccc(Br)cc2)n1)OC	4%
O/N=C(\NCc1cccs1)c1ccc(Oc2ccc3ccccc3c2)nc1	-9%
Cc1cccc(-c2nc(CNCC(F)(F)F)co2)c1	-2%
CCCCC(CC)CNCc1coc(-c2ccccc2Br)n1 (stereo not drawn)	8%
Cc1cc(C)n(/C(=N\O)c2ccnc(Oc3cc(Cl)ccc3Cl)c2)n1	16%
O/N=C(\NCc1ccccn1)c1ccnc(Oc2cccc(F)c2)c1	-2%
COc1cc(CNCc2coc(-c3ccc(C)cc3)n2)cc(OC)c1OC	9%
C=CCc1ccc(Oc2nc(C)ccc2/C(=N/O)N2CCN(CC=C)CC2)c(OC)c1	68%
Cc1ccc(/C(=N/O)Nc2ccc(C(C)C)cc2)c(Oc2cccc(F)c2)n1	16%
Cc1ccc(Oc2cc(/C(N)=N/O)ccn2)c2c1CCC2	16%
Cc1ccc2cccc(Oc3cc(/C(=N/O)N4C(C)CCCC4C)ccn3)c2n1 (stereo not drawn)	19%
COc1ccc(Oc2cc(/C(=N/O)NCC(C)(C)C)ccn2)cc1	92%
CCN(CC)CCNCc1coc(-c2ccc(F)cc2)n1	-17%
CCOC(=O)C1CCCCN1Cc1coc(-c2ccccc2Br)n1 (stereo not drawn)	-3%
Fc1cccc(-c2nc(CNC3CCc4ccccc43)co2)c1 (stereo not drawn)	13%
COc1cc(CNCc2coc(-c3ccc(O)cc3)n2)cc(OC)c1	8%
CN(Cc1coc(-c2ccc(F)cc2)n1)C(c1ccccc1)c1ccccc1	-2%

Compound	% inhibition
Oc1ccc(-c2nc(CNCc3ccccc3)co2)cc1	1%
CC1CC(N/C(=N\O)c2cccnc2Oc2cc(Cl)ccc2Cl)CC(C)(C)C1 (stereo not drawn)	99%
Cc1ccc(Oc2cc(/C(=N/O)N3CCN(c4ccc(F)cc4)CC3)ccn2)c2c1CCC2	31%
Brc1ccccc1-c1nc(CN(Cc2ccccn2)Cc2ccccn2)co1	9%
CCOc1ccccc1Oc1ncccc1/C(=N/O)N1CCC=N1	13%
Cc1cc(C)cc(CN/C(=N\O)c2cccnc2OCC(C)C)c1	92%
Cc1cccc(Oc2nc(C)ccc2/C(=N/O)NCC(C)C)c1	94%
Cc1ccc(/C(=N/O)N2CCC(N(C)C)C2)c(Oc2cccnc2)n1 (stereo not drawn)	7%
COc1ccc(-c2nc(CN3CCN(c4ccccc4OC)CC3)co2)cc1	13%
COc1ccc(Oc2nc(C)ccc2/C(=N/O)NC2CCc3ccccc32)cc1 (stereo not drawn)	23%
O/N=C(\NC1CCCC1)c1ccc(Oc2c(F)c(F)cc(F)c2F)nc1	99%
O/N=C(/c1ccc(Oc2cccc(F)c2)nc1)N1CCN(c2ccccc2)CC1	2%
CCN(C)Cc1coc(-c2cccc(F)c2)n1	-10%
COc1cc(-c2nc(CN3CCN(Cc4ccc5c(c4)OCO5)CC3)co2)cc(OC)c1OC	-1%
Cc1ccc(/C(=N/O)NCC2CC2)c(Oc2cccc3c2CCCC3)n1	-5%
Cc1cc(Oc2ccc(/C(=N/O)N3CCN(c4ccc(F)cc4)CC3)cn2)cc(C(C)C)c1	3%
O/N=C(/c1ccc(Oc2cccc3c2CCCC3)nc1)N1CCOCC1	15%
COCC(C)NCc1coc(-c2ccccc2C)n1 (stereo not drawn)	9%
Cc1cc(Oc2ccc(/C(=N/O)NCc3ccccc3)cn2)cc(C(C)C)c1	14%
c1ccc(N2CCN(Cc3coc(-c4ccco4)n3)CC2)nc1	4%
COc1ccc(Oc2ncccc2/C(=N/O)NCc2ccccn2)cc1	2%
CSCCN/C(=N\O)c1ccc(C)nc1Oc1cccc(F)c1	12%
CC1CC(C)CN(/C(=N\O)c2ccc(Oc3ccc4ccccc4c3)nc2)C1 (stereo not drawn)	-15%

Compound	% inhibition
Cc1cccc(Oc2ncccc2/C(=N/O)N(C)C2CCCCC2)c1C	-1%
COc1ccc(Oc2nc(C)ccc2/C(=N/O)NCc2cccc(OC)c2)cc1	25%
CCOc1ccccc1-c1nc(CN(C)C2CCCCC2)co1	13%
Cc1cn(/C(=N\O)c2ccc(C)nc2Oc2cccc(F)c2)cn1	0%
CCCN/C(=N\O)c1ccc(C)nc1OCc1cccc(F)c1	0%
Cc1ccc(/C(=N/O)N2CCSCC2)c(OCc2cccc(F)c2)n1	-17%
O/N=C(/c1cccnc1Oc1ccc(F)cc1)N1Cc2ccccc2C1	4%
COCCN(/C(=N\O)c1ccnc(Oc2ccc(Cl)cc2)c1)C(C)C	28%
Cc1ccccc1-c1nc(CN(CCC#N)Cc2ccccc2)co1	-5%
COc1ccccc1CN/C(=N\O)c1ccc(C)nc1Oc1cc(Cl)ccc1Cl	100%
Cc1cc(Oc2ccc(/C(=N/O)N3CCCC3C)cn2)cc(C(C)C)c1 (stereo not drawn)	93%
CCc1ccc(Oc2ccc(/C(=N/O)NC3CC3)cn2)cc1	8%
CCOc1cccc(-c2nc(Cn3ccnc3CC)co2)c1	-10%
Cc1cc(Oc2ccc(/C(=N/O)NCc3cc(F)cc(F)c3)cn2)cc(C(C)C)c1	17%
Cc1ccc(Oc2ncccc2/C(N)=N/O)c2c1CCC2	9%
Cc1ccc(/C(=N/O)N2CCCCCC2)c(OCc2ccccn2)n1	28%
O/N=C(/c1cccnc1Oc1ccccc1Cl)N1CCN(c2ccc(F)cc2)CC1	3%
CCOc1ccc(Oc2cc(/C(=N/O)NC3CCc4ccccc43)ccn2)cc1 (stereo not drawn)	29%
Cc1ccc([C@@H](C)NCc2coc(-c3ccc(OC(F)(F)F)cc3)n2)cc1	-17%
CCOc1ccccc1-c1nc(CNC(C)c2ccccc2)co1 (stereo not drawn)	-8%
O/N=C(\NCc1cccnc1)c1cccnc1OCc1ccccc1F	4%
CCN(CC)CCCC(C)NCc1coc(-c2ccccc2Cl)n1 (stereo not drawn)	94%
Cc1ccc(/C(=N/O)N2C(C)C=CC2C)c(Oc2cccc(C(C)C)c2)n1 (stereo not drawn)	20%

Compound	% inhibition
CC1CCC(N/C(=N\O)c2cccnc2Oc2ccc(-n3cncn3)cc2)CC1 (stereo not drawn)	98%
Cc1ccc(-c2nc(CNCC(C)(C)CN(C)C)co2)cc1	10%
O/N=C(\NCc1cccnc1)c1cccnc1OCC1CCCCC1	6%
Brc1ccccc1-c1nc(CNCCN2CCOCC2)co1	9%
Cc1ccc(/C(=N/O)N2CCCN(C)CC2)c(Oc2cc(Cl)ccc2Cl)n1	55%
O/N=C(\NC1CCCCC1)c1cccnc1OCC(F)(F)F	71%
Cc1cccc(Oc2ccc(/C(=N/O)NC3CCc4ccccc43)cn2)c1 (stereo not drawn)	10%
CN(Cc1coc(-c2cccc3ccccc23)n1)C1CCCCC1	82%
O/N=C(\NCc1ccccc1F)c1ccc(Oc2ccc(Cl)cc2)nc1	-6%
Cc1ccc(/C(=N/O)NCC(C)C)c(Oc2ccc3ccccc3c2)n1	13%
O/N=C(/c1ccc(Oc2cccc3cccnc23)nc1)N1CCN(c2ccccc2)CC1	-27%
c1csc(-c2nc(CN3CCCCCCC3)co2)c1	3%
CC(C)(C)c1ccc(-c2nc(Cn3nc(N)cc3-c3ccccc3)co2)cc1	9%
CCC(C)(C)N/C(=N\O)c1ccc(C)nc1Oc1cc(C)cc(C)c1	24%
COc1ccc(Oc2cc(/C(=N/O)NCC(C)C)ccn2)cc1	93%
COc1ccc(Oc2ncccc2/C(=N/O)NCCN2CCOCC2)cc1	-10%
O/N=C(/c1cccnc1OCc1cccc(F)c1)N1CCCc2ccccc21	-2%
Cc1cccc(Oc2ccc(/C(=N/O)NCC3CCCCC3)cn2)c1	36%
Cc1ccc(/C(=N/O)NCc2ccccn2)c(OCc2cccc(F)c2)n1	-1%
CCOc1ccccc1CN/C(=N\O)c1ccc(C)nc1Oc1ccc(F)cc1	20%
CCC(CC)N/C(=N\O)c1ccc(Oc2ccc(Cl)cc2)nc1	96%
O/N=C(\NCc1ccncc1)c1ccnc(Oc2ccc(Cl)cc2)c1	20%
CCC(CC)N/C(=N\O)c1ccc(C)nc1Oc1cc(Cl)ccc1Cl	100%

Compound	% inhibition
CCC(C)(C)N/C(=N\O)c1ccc(Oc2cccc3ccccc23)nc1	95%
Brc1ccccc1-c1nc(CNC2CCCCCCCCCCC2)co1	59%
CCC(CC)N/C(=N\O)c1cccnc1Oc1c(F)cccc1F	99%
CC1CC(C)CN(/C(=N\O)c2ccnc(Oc3ccc(Cl)cc3)c2)C1 (stereo not drawn)	67%
CC(C)c1cccc(Oc2cc(/C(=N/O)N3CCN(C)CC3)ccn2)c1	4%
COc1ccc(CN/C(=N\O)c2ccc(Oc3cccc(F)c3)nc2)cc1	-3%
CCOc1ccccc1-c1nc(CNCc2ccc(C)o2)co1	18%
COc1cc(-c2nc(CN3CCC4CCCCC4C3)co2)cc(OC)c1OC (stereo not drawn)	-10%
CCCC(CCC)NCc1coc(-c2ccc(OCC)cc2)n1	99%
CCC(CC)N/C(=N\O)c1ccc(Oc2ccc(C)cc2C)nc1	26%
Cc1ccc(Oc2nc(C)ccc2/C(=N/O)NCc2ccccc2C)c(C)c1	43%
CSc1ccc(Oc2nc(C)ccc2/C(=N/O)N2CCSCC2)cc1C	12%
Cc1ccc(Oc2ncccc2/C(=N/O)NC2CCC(C)CC2)c2c1CCC2 (stereo not drawn)	100%
C/C(=C\C#N)N/C(=N\O)c1ccnc(Oc2cc(C)ccc2C(C)C)c1	21%
O/N=C(\NC1CC1)c1cccnc1Oc1ccccc1F	78%
Clc1ccccc1-c1nc(CNC(c2ccccc2)c2ccccc2)co1	6%
c1ccc2c(-c3nc(CN4CCC5(CC4)OCCO5)co3)cccc2c1	1%
Cc1cc(Oc2ccc(/C(=N/O)N3CCCCCC3)cn2)cc(C(C)C)c1	21%
COc1ccc(Oc2ncccc2/C(=N/O)N2CCCCC2)cc1	7%
O/N=C(\NC1CCCCC1)c1ccc(Oc2cc(Cl)ccc2Cl)nc1	98%
C=CCN(CC=C)Cc1coc(-c2cccs2)n1	-3%
